Assay results published in PubChem BioAssay (NCI).
This is part of a sample that, as a whole, favours compounds with a hit. Of some 83,000 tested, about 20% had one in any assay.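 Each cell line was grown in a 96-well plate and treated with one concentration of compound for 48 hours. Values below 10 were considered active.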 Values without a mark were called inactive. The source made the active and inactive calls.

Key:
Assay in all cases: NCI-60 one-dose screen, 48 h (100 = growth as untreated, 0 = no growth, -100 = all killed)
HCT-15 colon = conditions: 10 µM unless noted
HT29 colon = conditions: 10 µM unless noted
SNB-75 CNS = conditions: 10 µM unless noted
U251 CNS = conditions: 10 µM unless noted
PC-3 prostate = conditions: 10 µM unless noted
SK-MEL-5 melanoma = conditions: 10 µM unless noted
UACC-62 melanoma = conditions: 10 µM unless noted
LOX IMVI melanoma = conditions: 10 µM unless noted
EKVX NSCLC = conditions: 10 µM unless noted
SN12C renal = conditions: 10 µM unless noted
UO-31 renal = conditions: 10 µM unless noted
TK-10 renal = conditions: 10 µM unless noted
ACHN renal = conditions: 10 µM unless noted
CAKI-1 renal = conditions: 10 µM unless noted
A498 renal = conditions: 10 µM unless noted
CCRF-CEM leukemia = conditions: 10 µM unless noted
MOLT-4 leukemia = conditions: 10 µM unless noted
SK-MEL-28 melanoma = conditions: 10 µM unless noted
SK-MEL-2 melanoma = conditions: 10 µM
SNB-19 CNS = conditions: 10 µM unless noted

SMILES	growth (HCT-15 colon)	growth (HT29 colon)	growth (SNB-75 CNS)	growth (U251 CNS)	growth (PC-3 prostate)	growth (SK-MEL-5 melanoma)	growth (UACC-62 melanoma)	growth (LOX IMVI melanoma)	growth (EKVX NSCLC)	growth (SN12C renal)	growth (UO-31 renal)	growth (TK-10 renal)	growth (ACHN renal)	growth (CAKI-1 renal)	growth (A498 renal)	growth (CCRF-CEM leukemia)	growth (MOLT-4 leukemia)	growth (SK-MEL-28 melanoma)	growth (SK-MEL-2 melanoma)	growth (SNB-19 CNS) [%]
O=C(CNc1nc(-c2ccc(Cl)cc2)cs1)Nc1ccc(-c2nc3ccccc3s2)cc1	110%	108%	77.8%	91.6%	90.7%	87.7%	91.9%	95.6%	102%	101%	75%	66.5%	105%	94.2%	102%	93%	92.7%			
O=C(Cc1ccc(-c2ccc(OCCN3CCOCC3)cc2)cn1)NCc1ccccc1	7.16% (active)	4.32% (active)	15.3%	3.6% (active)	15.2%	-39.8% (active)	29%	17.5%	26.1%	20.3%	35.8%	40.3%	22.1%	19%	1.26% (active)	9.96% (active)	18.1%	36.1%		
Clc1ccc2c(NCCCNCc3ccc4c(c3)OCO4)ccnc2c1	13.2%	4.6% (active)	96.2%	10.6%	51.6%	-96% (active)	89.8%	8.83% (active)	71.8%	66.6%	35.8%	78.4%			101%	41.7%	25.1%	51.2%	29.3%	
COc1ccc(-c2cc3c(oc2=O)-c2ccccc2OC3OC(C)=O)cc1 (centres undefined)	86.2%	81.1%	100%	89.4%	89.2%	98.2%	81.8%	98.2%	73.2%	91.5%		104%	102%	113%	100%	-25.9% (active)	72.4%	118%	100%	
Cc1nc(Nc2n[nH]c3c2CN(C(=O)N[C@H](CN(C)C)c2ccccc2)C3(C)C)c2sccc2n1	20%	-29.6% (active)	-80% (active)	-22.7% (active)	-10% (active)	-84.9% (active)	-87% (active)	-41.3% (active)	12.9%	-6.2% (active)	-11.3% (active)	-30.1% (active)	3.72% (active)	-5.88% (active)	-72.9% (active)	1.05% (active)	-0.869% (active)	-33.7% (active)		
Cc1[nH]n(C(N)=S)c(=O)c1N=Nc1ccc(S(=O)(=O)Nc2ccncn2)cc1	113%	105%	73.7%	113%	77.1%	94.6%	101%		120%	97.6%	84.6%	126%	106%	155%	87.4%	-34.3% (active)	106%	98.9%		
COC(=O)CNC(=O)[C@@H](OC)[C@@H]1Cc2cc3cc(OC4CC(OC5CC(O)C(O)C(C)O5)C(O)C(C)O4)c(C)c(O)c3c(O)c2C(=O)[C@H]1OC1CC(OC2CC(OC3CC(C)(O)C(O)C(C)O3)C(O)C(C)O2)C(O)C(C)O1 (some centres undefined)	31.5%	3.78% (active)	-51.7% (active)	9.93% (active)	12.9%	-44.6% (active)	-65.2% (active)	-15.5% (active)	20.2%	13.7%	10.9%	21%			-74.3% (active)	18%	-2.56% (active)	-17.2% (active)		
C[C@H](NC(=O)c1c(N)nn2cccnc12)c1cc2cccc(C#Cc3cnn(C)c3)c2c(=O)n1-c1ccccc1	10.6%	2.38% (active)	-6.15% (active)	16.7%	18.9%	44%	15.6%	7.86% (active)	33.9%	40.6%	10.6%	-9.96% (active)	20.7%	21.3%	-24.3% (active)	13.8%	-4.98% (active)	45.5%		
O=C1C=CC2(NN=C(c3ccccc3)N2c2cccc(Cl)c2)C(Cl)=C1 (centres undefined)	79.6%	87.8%	82%	84.6%	58.3%	91.8%	44.3%	71.2%	67.5%	84.4%	51.5%	100%	63.7%	79.8%	83.4%	41.6%	39.2%	111%		
Cn1nccc1Nc1nccc(-c2ccn([C@H](CO)c3ccc(Cl)c(F)c3)c(=O)c2)n1	94.1%	19.9%	101%	86.2%	111%	70.7%	9.88% (active)	58.5%	93%	107%	68%	67.4%	90.8%	79.9%	70.5%	99.8%	96%	16.9%		
COC(=O)[C@]12CC[C@@H](C)[C@H](C)[C@@H]1C1=CC[C@@H]3[C@@]4(C)C(C=O)=C[C@@](C)(COS(C)(=O)=O)C4=CC[C@@]3(C)[C@]1(C)CC2	-80.5% (active)	-63.2% (active)	-25.1% (active)	-93.6% (active)	-19.9% (active)	-98.2% (active)	-73.4% (active)	-98.7% (active)	-39.2% (active)	-37.8% (active)	-93.8% (active)	-54.7% (active)	-82.8% (active)	-43.9% (active)		-1.17% (active)	0.901% (active)	-72.3% (active)	-40.3% (active)	
Cc1nc2cc(-c3nn(C(C)C)c4ncnc(N)c34)ccc2o1	1.74% (active)	-8.06% (active)	-70.1% (active)	-15.3% (active)	3% (active)	-49.2% (active)	-53% (active)		-10.3% (active)	1.14% (active)	-35.7% (active)	-47% (active)	-13.4% (active)	-36.7% (active)	-55.5% (active)	6.03% (active)	-8.69% (active)	-34.3% (active)		
COC(=O)[C@]12CC[C@@H](C)[C@H](C)[C@@H]1C1=CC[C@@H]3[C@@]4(C)C[C@@H](OC(=O)/C=C/c5ccccc5)[C@H](O)[C@@](C)(CO)[C@@H]4[C@H](O)C[C@@]3(C)[C@]1(C)CC2	-20.9% (active)	-49.3% (active)		-28.5% (active)	11.3%	18.3%	21.4%	-96.4% (active)	33.8%	-83.2% (active)	19.6%	18.1%	3.47% (active)	15.6%		18.8%	0.848% (active)	4.73% (active)	47.8%	14.3
CNC(=O)c1cc(Oc2ccc(NC(=O)Nc3cc(C(C)(C)C)nn3-c3ccc4ncccc4c3)c(F)c2)ccn1	-12.9% (active)	-45.3% (active)	-94% (active)	-21.7% (active)	-23.6% (active)	-83.5% (active)	-52% (active)	-72.9% (active)	-16.9% (active)	-10.3% (active)	-21.4% (active)	-35.5% (active)	-20.6% (active)		-71.3% (active)	8.17% (active)	-1.34% (active)	-45.5% (active)		
Cn1cnc2c(F)c(Nc3ccc(Br)cc3Cl)c(C(=O)NOCCO)cc21	70%	7.16% (active)	71.6%	46.2%	90.7%	38.2%	-26.6% (active)	27.6%	54.4%	65.9%	40.9%	33.7%	52.1%	40.2%	-37% (active)	95.8%	92.2%	-5.61% (active)		
COC(=O)[C@@H](C)CNS(=O)(=O)N(c1cc(C(F)(F)F)cc(C(F)(F)F)c1)C1CCN(Cc2ccc(F)cc2)CC1	27.9%	19.5%	65.4%	52.3%	45.4%	29.9%	69.1%	48.2%	74.6%	36.8%	44%	89%	86.4%		66%	56.6%	58.2%	82.9%	81.7%	
C=CCCCOC1[C@H](OCc2ccccc2)C(OCc2ccccc2)C(OC)O[C@@H]1CNC(=O)c1cccc(I)c1 (some centres undefined)	24.9%	33.1%	54.4%	25.4%	25%	-6.8% (active)	30.9%	11.4%	36.3%	38.7%	35.4%	64.5%	32.9%	38.3%	71.2%	13.8%	20.4%	70.5%		
